Test results from PubChem BioAssay (Tox21).
Records with an inconclusive call do not appear. Where a call stands in place of a potency, no number is given. Active and inactive are the calls of the source. Unless noted, calls follow the shape of the dose curve; as a rule, active = well fitted curve in the direction sought with a large enough effect in the repeat runs; inconclusive = weak or mixed curves; inactive = no such curve, though single readings can be large; an effect the other way counts as inactive or inconclusive.

Key:
[1] = target: Peroxisome proliferator-activated receptor gamma (Homo sapiens) (UniProt P37231); assay: qHTS assay to identify small molecule antagonists of the peroxisome proliferator-activated receptor gamma (PPARg) signaling pathway (AID 743191; calls by dose curve; also: series mostly up to about 63 µM; nearly all actives have a fitted effect of over 30% in size)
Summary of the method: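 Beta-lactamase reporter under UAS control in HEK293H PPARg-bla cells; compound treatment 17 h at 37C. Read-out: fluorescence intensity after 1 h room-temperature incubation with LiveBLAzer B/G FRET substrate.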

[2] = qHTS assay to identify small molecule antagonists of the peroxisome proliferator-activated receptor gamma (PPARg) signaling pathway - cell viability counter screen (AID 743194); also: nearly all actives have a fitted effect of over 55% in size
Summary of the method: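 Viability was measured as CellTiter-Glo luminescence in GeneBLAzer PPARg UAS-bla HEK293H cells. These cells had been exposed 17 h at 37 C to compounds together with rosiglitazone at 50 nM final, with the beta-lactamase readout taken in the same wells.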

[3] = qHTS assay for small molecule agonists of the antioxidant response element (ARE) signaling pathway - cell viability counter screen (AID 743203; calls by dose curve; also: nearly all actives have a fitted effect of over 55% in size)
Summary of the method: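 Following 16 hrs of compound treatment at 37C, HepG2 cells with an ARE-controlled beta-lactamase gene were lysed with CellTiter-Glo. Luminescence was read after 30 min at room temperature.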

[4] = qHTS assay for small molecule activators of the heat shock response signaling pathway - cell viability counter screen (AID 743209); also: nearly all actives have a fitted effect of over 50% in size
Summary of the method: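 Readout: CellTiter-Glo luminescence, 30 min at room temperature. System: HSE-bla HeLa cells, 1500/well, plated overnight. Treatment: compounds in DMSO, 5 h at 37 C.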

[5] = qHTS assay for small molecule activators of the heat shock response signaling pathway (AID 743210; active = well fitted activation curve with a large enough effect in the signal ratio in the repeat runs, with a control signal flat, not every such curve was filed as active; the % refers to the signal ratio;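 also: HeLa cells with beta-lactamase reporter driven by heat shock elements; series mostly up to about 63 µM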)
Summary of the method: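 In HSE-bla HeLa cells, 5 h compound incubation (37 C) precedes addition of LiveBLAzer B/G substrate; after 2.5 h at room temperature, fluorescence intensity indicates reporter induction.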

[6] = qHTS assay to identify small molecule agonists of the peroxisome proliferator-activated receptor delta (PPARd) signaling pathway - cell viability counter screen (AID 743211); also: nearly all actives have a fitted effect of over 55% in size
Summary of the method: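 Luminescent ATP viability assay (CellTiter-Glo, 30 min RT) in UAS-bla HEK293H cells carrying the PPAR delta reporter construct, 3000 cells/well, after a 17 h compound treatment at 37 C.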

[7] = target: Peroxisome proliferator-activated receptor delta (Homo sapiens) (UniProt Q03181); assay: qHTS assay to identify small molecule agonists of the peroxisome proliferator-activated receptor delta (PPARd) signaling pathway (AID 743212; calls by dose curve)
Summary of the method: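 HEK293H UAS-bla reporter cells, human PPARd system; compounds delivered in DMSO after 5 h plating, then at 37 C. Beta-lactamase FRET read, 2 h RT substrate step.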

[8] = target: Bile acid receptor (Homo sapiens) (UniProt Q96RI1); assay: qHTS assay to identify small molecule antagonists of the farnesoid-X-receptor (FXR) signaling pathway (AID 743217; active = well fitted inhibition curve with a large enough effect in the signal ratio in the repeat runs, not every such curve was filed as active; the % refers to the signal ratio)
Summary of the method: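 GeneBLAzer FXR-UAS-bla HEK 293T, CDCA-stimulated (50 uM final). Compound treatment 16 h, 37 °C. Detection: beta-lactamase cleavage of B/G FRET substrate, fluorescence.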

[9] = qHTS assay to identify small molecule agonists of the farnesoid-X-receptor (FXR) signaling pathway - cell viability counter screen (AID 743218); also: nearly all actives have a fitted effect of over 45% in size; also: potency is read from the fitted curve at half-maximal effect
Summary of the method: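 Parallel cytotoxicity test: compound-treated (16 h, 37 C) HEK 293T FXR-bla reporter cells were lysed with CellTiter-Glo and luminescence recorded.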

[10] = target: Bile acid receptor (Homo sapiens) (UniProt Q96RI1); assay: qHTS assay to identify small molecule agonists of the farnesoid-X-receptor (FXR) signaling pathway (AID 743220; active = well fitted activation curve with a large enough effect in the signal ratio in the repeat runs, not every such curve was filed as active; the % refers to the signal ratio)
Summary of the method: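 Beta-lactamase reporter under UAS control in GeneBLAzer FXR HEK 293T cells (5000/well) measured with LiveBLAzer FRET substrate after 2 h at room temperature. Compound exposure lasted 16 h at 37C.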

[11] = qHTS assay to identify small molecule antagonists of the farnesoid-X-receptor (FXR) signaling pathway - cell viability counter screen (AID 743221; active = well fitted cell-killing curve with a large enough effect in the repeat runs, not every such curve was filed as active; also: nearly all actives have a fitted effect of over 50% in size)
Summary of the method: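 In GeneBLAzer FXR-UAS-bla HEK 293T cells stimulated with 50 uM chenodeoxycholic acid (final), compounds acted for 16 h at 37 C. Viability was assessed afterwards by CellTiter-Glo luminescence.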

[12] = target: Vitamin D3 receptor (Homo sapiens) (UniProt P11473); assay: qHTS assay to identify small molecule agonists of the vitamin D receptor (VDR) signaling pathway (AID 743222; calls by dose curve)
Summary of the method: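 In VDR-bla cells, compound-induced beta-lactamase expression is quantified by FRET substrate fluorescence. Treatment lasts 16 h at 37C; substrate develops 2 h at room temperature.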

[13] = target: Vitamin D3 receptor (Homo sapiens) (UniProt P11473); assay: qHTS assay to identify small molecule antagonists of the vitamin D receptor (VDR) signaling pathway (AID 743223; active = well fitted inhibition curve with a large enough effect in the signal ratio in the repeat runs, not every such curve was filed as active; the % refers to the signal ratio)
Summary of the method: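 Agonist 1alpha,25-dihydroxyvitamin D3 (3 nM in well) was added with each compound to VDR-bla cells preincubated 4 h. Cells stood 16 h at 37C, then FRET substrate 2 h at room temperature; fluorescence intensity recorded.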

[14] = qHTS assay to identify aromatase inhibitors - cell viability counter screen (AID 743084);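 also: cells stimulated with testosterone during compound exposure; nearly all actives have a fitted effect of over 55% in size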; also: potency is read from the fitted curve at half-maximal effect
[15] = qHTS assay to identify small molecule that activate the aryl hydrocarbon receptor (AhR) signaling pathway - cell viability counter screen (AID 743086);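 also: HepG2 liver cells carrying the AhR DRE luciferase reporter; series mostly up to about 70 µM; nearly all actives have a fitted effect of over 45% in size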
Summary of the method: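 Cytotoxicity counter screen: CellTiter-Fluor signal (30 min, 37 C) in 4000 HepG2 cells/well carrying the DRE-luciferase reporter, following 24 h compound exposure at 37 C.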

[16] = qHTS assay for small molecule agonists of the antioxidant response element (ARE) signaling pathway (AID 743202; active = well fitted activation curve with a large enough effect in the signal ratio in the repeat runs, not every such curve was filed as active; the % refers to the signal ratio)
Summary of the method: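 An ARE-responsive beta-lactamase gene stably integrated in HepG2 cells serves as reporter. After 5 h plating and 16 h compound incubation at 37 C, fluorescence of the B/G FRET substrate was measured.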

[17] = qHTS assay to identify small molecule antagonists of the peroxisome proliferator-activated receptor delta (PPARd) signaling pathway - cell viability counter screen (AID 743213); also: nearly all actives have a fitted effect of over 50% in size
Summary of the method: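 CellTiter-Glo was added to PPARd-bla HEK293H wells following 17 h compound treatment in the presence of 300 nM L165041. Luminescence was recorded after 30 min at room temperature.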

[18] = target: Peroxisome proliferator-activated receptor delta (Homo sapiens) (UniProt Q03181); assay: qHTS assay to identify small molecule antagonists of the peroxisome proliferator-activated receptor delta (PPARd) signaling pathway (AID 743215; active = well fitted inhibition curve with a large enough effect in the signal ratio in the repeat runs, not every such curve was filed as active; the % refers to the signal ratio;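 also: cells stimulated with agonist L165041 at 300 nM final during compound exposure; series mostly up to about 62 µM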)
Summary of the method: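 HEK293H UAS-bla, PPARd; agonist L165041 300 nM final with cpd in DMSO; 37 C 17 h; FRET substrate, RT 2 h; fluorescence intensity.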

[19] = target: Peroxisome proliferator-activated receptor gamma (Homo sapiens) (UniProt P37231); assay: qHTS assay to identify small molecule agonists of the peroxisome proliferator-activated receptor gamma (PPARg) signaling pathway (AID 743094; active = well fitted activation curve with a large enough effect in the signal ratio in the repeat runs, not every such curve was filed as active; the % refers to the signal ratio)
Summary of the method: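 Compounds dissolved in DMSO were added to PPARg UAS-bla HEK293H cells for 17 h at 37C, and reporter expression was quantified by fluorescence intensity after 1 h with LiveBLAzer B/G FRET substrate.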

[20] = target: Aryl hydrocarbon receptor (Homo sapiens) (UniProt P35869); assay: qHTS assay to identify small molecule that activate the aryl hydrocarbon receptor (AhR) signaling pathway (AID 743085);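 also: HG2L7.5c1 human HepG2 liver cells with stably integrated DRE-driven firefly reporter; series mostly up to about 70 µM; nearly all actives have a fitted effect of over 15% in size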
Summary of the method: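 24 h compound exposure, 37C, HepG2-derived HG2L7.5c1 cells with DRE-responsive luciferase. Readouts: fluorescence viability, then luminescence at room temperature after 30 min.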

Sequence of Aryl hydrocarbon receptor (Homo sapiens) (P35869 whole entry, looked up): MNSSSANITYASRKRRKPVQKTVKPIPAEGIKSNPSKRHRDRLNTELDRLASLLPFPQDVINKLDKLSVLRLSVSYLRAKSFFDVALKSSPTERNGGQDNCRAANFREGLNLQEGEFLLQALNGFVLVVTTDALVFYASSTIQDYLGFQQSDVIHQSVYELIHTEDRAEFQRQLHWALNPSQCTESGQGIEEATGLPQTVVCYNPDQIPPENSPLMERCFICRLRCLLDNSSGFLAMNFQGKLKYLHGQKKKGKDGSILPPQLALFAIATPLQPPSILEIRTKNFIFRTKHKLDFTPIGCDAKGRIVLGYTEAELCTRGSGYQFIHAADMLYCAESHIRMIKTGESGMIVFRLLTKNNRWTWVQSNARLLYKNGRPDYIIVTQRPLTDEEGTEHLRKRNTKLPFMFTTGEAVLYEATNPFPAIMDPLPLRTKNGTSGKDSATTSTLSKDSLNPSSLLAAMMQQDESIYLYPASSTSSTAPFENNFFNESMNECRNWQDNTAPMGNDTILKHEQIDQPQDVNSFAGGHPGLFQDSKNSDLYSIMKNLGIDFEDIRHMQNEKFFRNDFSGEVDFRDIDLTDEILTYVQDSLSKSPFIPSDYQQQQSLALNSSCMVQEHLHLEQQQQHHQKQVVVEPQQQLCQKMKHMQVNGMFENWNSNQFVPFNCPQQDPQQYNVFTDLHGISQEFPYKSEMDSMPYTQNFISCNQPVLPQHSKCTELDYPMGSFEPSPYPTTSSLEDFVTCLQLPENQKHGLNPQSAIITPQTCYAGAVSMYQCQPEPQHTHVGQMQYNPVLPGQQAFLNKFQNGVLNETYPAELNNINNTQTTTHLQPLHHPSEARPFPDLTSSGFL
Sequence of Peroxisome proliferator-activated receptor delta (Homo sapiens) (Q03181 whole entry, looked up): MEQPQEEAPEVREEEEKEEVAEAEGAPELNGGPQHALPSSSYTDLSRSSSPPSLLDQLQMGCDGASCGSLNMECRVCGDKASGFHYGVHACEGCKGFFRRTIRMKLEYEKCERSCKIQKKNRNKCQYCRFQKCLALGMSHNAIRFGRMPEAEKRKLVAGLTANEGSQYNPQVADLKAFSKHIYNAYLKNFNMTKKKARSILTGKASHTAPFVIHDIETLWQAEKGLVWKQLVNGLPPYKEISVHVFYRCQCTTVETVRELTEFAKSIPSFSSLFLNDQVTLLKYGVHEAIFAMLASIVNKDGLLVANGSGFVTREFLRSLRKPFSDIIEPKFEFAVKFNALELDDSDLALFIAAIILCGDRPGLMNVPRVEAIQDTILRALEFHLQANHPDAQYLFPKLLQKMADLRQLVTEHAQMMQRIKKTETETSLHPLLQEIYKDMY
Sequence of Vitamin D3 receptor (Homo sapiens) (P11473 whole entry, looked up): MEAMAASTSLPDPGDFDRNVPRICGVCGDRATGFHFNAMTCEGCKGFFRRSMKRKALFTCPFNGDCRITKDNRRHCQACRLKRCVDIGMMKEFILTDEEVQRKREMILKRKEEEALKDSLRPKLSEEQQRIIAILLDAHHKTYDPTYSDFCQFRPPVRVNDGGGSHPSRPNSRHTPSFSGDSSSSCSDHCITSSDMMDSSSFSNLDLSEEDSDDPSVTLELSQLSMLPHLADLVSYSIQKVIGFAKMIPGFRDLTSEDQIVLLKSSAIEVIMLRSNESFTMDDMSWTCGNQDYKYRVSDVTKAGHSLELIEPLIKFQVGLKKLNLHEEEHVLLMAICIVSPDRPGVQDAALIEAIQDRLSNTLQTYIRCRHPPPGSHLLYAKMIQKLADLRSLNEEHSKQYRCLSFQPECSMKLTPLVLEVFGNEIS
Sequence of Bile acid receptor (Homo sapiens) (Q96RI1 whole entry, looked up): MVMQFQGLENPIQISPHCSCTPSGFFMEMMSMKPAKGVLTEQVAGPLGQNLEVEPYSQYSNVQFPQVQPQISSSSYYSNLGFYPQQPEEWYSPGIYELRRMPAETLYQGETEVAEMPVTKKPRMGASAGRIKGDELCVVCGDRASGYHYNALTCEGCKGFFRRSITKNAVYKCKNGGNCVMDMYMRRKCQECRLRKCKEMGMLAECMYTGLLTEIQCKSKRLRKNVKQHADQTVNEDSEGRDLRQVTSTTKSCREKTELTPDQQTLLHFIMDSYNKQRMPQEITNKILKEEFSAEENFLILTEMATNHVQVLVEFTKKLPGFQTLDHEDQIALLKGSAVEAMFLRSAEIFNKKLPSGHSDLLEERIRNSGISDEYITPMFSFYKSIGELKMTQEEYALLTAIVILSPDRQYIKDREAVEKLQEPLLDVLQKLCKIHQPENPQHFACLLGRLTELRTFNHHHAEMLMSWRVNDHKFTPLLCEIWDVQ
Sequence of Peroxisome proliferator-activated receptor gamma (Homo sapiens) (P37231 whole entry, looked up): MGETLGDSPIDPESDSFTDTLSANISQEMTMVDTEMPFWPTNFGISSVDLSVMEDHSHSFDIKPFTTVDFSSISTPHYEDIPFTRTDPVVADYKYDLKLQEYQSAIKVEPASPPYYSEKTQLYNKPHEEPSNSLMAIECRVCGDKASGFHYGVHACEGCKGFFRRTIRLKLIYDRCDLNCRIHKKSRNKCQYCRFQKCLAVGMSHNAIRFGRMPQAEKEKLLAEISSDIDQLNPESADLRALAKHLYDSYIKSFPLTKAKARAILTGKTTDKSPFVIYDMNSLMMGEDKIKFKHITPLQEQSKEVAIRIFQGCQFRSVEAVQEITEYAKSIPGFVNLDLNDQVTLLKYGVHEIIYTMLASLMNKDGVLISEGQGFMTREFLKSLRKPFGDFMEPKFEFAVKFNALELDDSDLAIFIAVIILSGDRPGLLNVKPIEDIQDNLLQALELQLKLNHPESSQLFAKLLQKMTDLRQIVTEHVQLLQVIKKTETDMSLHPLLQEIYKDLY

Row | SMILES | Potency [1] | outcome [2] | outcome [3] | outcome [4] | outcome [5] | outcome [6] | outcome [7] | outcome [8] | Potency [9] | outcome [10] | outcome [11] | outcome [12] | outcome [13] | Potency [14] | Potency [15] | Potency [16] | outcome [17] | outcome [18] | outcome [19] | Potency [20]
1 | CC(=O)OC[C@H]1O[C@@H](OC(C)=O)[C@H](OC(C)=O)[C@@H]1OC(C)=O | inactive | inactive | inactive | inactive | inactive | inactive | inactive | inactive | inactive | inactive | inactive | inactive | inactive |  |  |  |  |  |  | 
2 | COc1ccc(NS(=O)(=O)c2ccc(N)cc2)nn1 |  | inactive | inactive | inactive | inactive |  |  |  |  | inactive | inactive | inactive | inactive | inactive | inactive | inactive |  |  |  | 
3 | CCCCCCCC/C=C\CCCCCCCC(=O)OC[C@@H](O)[C@H]1OC[C@H](O)[C@H]1O |  |  | inactive | inactive | inactive | inactive | inactive |  | inactive |  | inactive | inactive | inactive | inactive | inactive |  | inactive |  |  | 
4 | CC(=O)OC(C)(C)Cc1ccccc1 |  | inactive |  | inactive | inactive | inactive | inactive | inactive | inactive | inactive | inactive | inactive | inactive |  | inactive |  | inactive | inactive |  | 
5 | Nc1c(NC/C=C\COc2cc(CN3CCCCC3)ccn2)c(=O)c1=O | inactive | inactive | inactive | inactive |  | inactive |  |  | inactive | inactive | inactive |  | inactive | 13.3 µM (active) |  |  | inactive | inactive | inactive | 
6 | CC(=O)N(CC(O)CO)c1c(I)c(C(=O)NCC(O)CO)c(I)c(C(=O)NCC(O)CO)c1I (stereo not drawn) | inactive | inactive | inactive | inactive |  |  |  |  | inactive |  | inactive | inactive |  |  | inactive | inactive | inactive | inactive | inactive | inactive
7 | Nc1nc(=O)n([C@@H]2O[C@H](CO)[C@@H](O)[C@@H]2F)cc1I |  | inactive | inactive | inactive |  | inactive | inactive |  | inactive |  | inactive |  | inactive |  |  | inactive |  |  |  | 
8 | CC(=O)OCCCc1ccccc1 |  | inactive | inactive | inactive | inactive | inactive | inactive | inactive | inactive | inactive | inactive |  |  | inactive | inactive |  | inactive | inactive |  | 
9 | CCOC(=O)CC#N | inactive | inactive | inactive | inactive | inactive | inactive | inactive |  | inactive | inactive | inactive |  |  |  | inactive | inactive | inactive | inactive | inactive | inactive
10 | CCN(CC)C(=O)C1CN2CCc3cc(OC)c(OC)cc3C2CC1OC(C)=O (stereo not drawn) |  | inactive |  | inactive |  |  | inactive | inactive | 237 nM (active) | inactive | inactive |  |  |  |  | inactive | inactive | inactive |  | 
11 | CCCCCN(CCCOC)C(=O)C(CCC(=O)O)NC(=O)c1ccc(Cl)c(Cl)c1 (stereo not drawn) | inactive | inactive | inactive |  | inactive | inactive | inactive |  |  |  | inactive | inactive | inactive |  |  | inactive | inactive | inactive |  | 
12 | CC(CC(=O)O)CC(C)(C)C (stereo not drawn) |  | inactive | inactive | inactive | inactive | inactive | inactive |  | inactive | inactive | inactive | inactive | inactive |  | inactive | inactive | inactive | inactive | inactive | inactive
13 | CNC(=O)C(c1ccccc1)c1ccccc1 |  | inactive | inactive | inactive |  | inactive |  |  | inactive | inactive | inactive | inactive | inactive |  | inactive | inactive |  |  |  | inactive
14 | c1ccc(CNc2ncnc3nc[nH]c23)cc1 |  | inactive | inactive | inactive | inactive | inactive |  |  | inactive | inactive | inactive | inactive | inactive |  | inactive | inactive | inactive |  |  | 
15 | O=C(O)c1ccc(OCCN2CCCCC2)cc1 | inactive | inactive | inactive | inactive | inactive | inactive | inactive |  | inactive |  | inactive | inactive | inactive |  |  | inactive | inactive | inactive |  | 
